High-throughput results as filed in PubChem BioAssay.
Rows were chosen to be rich in hits. Some 10% of all compounds tested hit in one or more screens of this group.
GPT2 inhibitor – Primary qHTS assay for inhibitors of Glutamate pyruvate transaminase 2 (GPT2). Recombinant GPT2, coupled pyruvate oxidase/HRP Amplex Red fluorescence. hit rate 0.25% among 100,000. Potency, µM (highest dose often 57.7 µM), inactives show at the highest dose activity change, negative = inhibition, actives largely listed as inhibitors. Alanine aminotransferase 2 (Homo sapiens), Q8TD30; note: % is set by controls: 0 for no effect and ±100 for the full control effect; nearly all actives have a fitted effect of over 60% in size
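GPT2 10ng/uL, a-KG 250uM, L-Ala 2mM, HEPES pH7.5 + 0.0001% Tween; 30 min RT. Then Amplex mix (PO/HRP/ThPP), 30 min RT dark, fluorescence. AOA 50uM used as positive control.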
3T3 cytotox – Cytotoxic Profiling in NIH 3T3 Cell Line of Diverse Libraries Using Quantitative High-Throughput Screening; NIH 3T3 viability, CellTiter-Glo ATP luminescence, 48-72 h; Potency, µM (series often up to 96.7 µM), inactives show at the highest dose activity change, negative = cytotoxicity, actives largely listed as inhibitors; hit rate 4.3% among 94,000; AID 1345082, 2018; note: % is set by controls: 0 for no effect and ±100 for the full control effect; nearly all actives have a fitted effect of over 55% in size
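First NIH 3T3 cells are plated at 400 cells/well; next compound is pinned in; then plates incubate 48 or 72 hr at 37 °C; finally CellTiter-Glo is added and luminescence read after 10 min.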
HEK293 tox – Cytotoxic Profiling in HEK 293 Cell Line of Diverse Libraries Using Quantitative High-Throughput Screening. HEK 293 viability, ATP luminescence (CellTiter-Glo), 48-72 h. Potency, µM (doses to about 115 µM), for inactives: at the highest dose activity change, negative = cytotoxicity, most hits filed as inhibitors. hit rate 6.6% among 94,000; note: % is set by controls: 0 for no effect and ±100 for the full control effect; nearly all actives have a fitted effect of over 60% in size
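CellTiter-Glo luminescence (cellular ATP) was read after 48 or 72 hr of compound exposure at 37 degree Celsius. Cells were HEK 293 plated at 250 cells/well.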
FLuc inh-1 – Firefly luciferase inhibition profiling of diverse chemical library using quantitative high-throughput screening; Potency, µM (titrated, usually from 115 µM), most hits filed as inhibitors; Luciferin 4-monooxygenase (Photinus pyralis), P08659; hit rate 2.5% among 76,000; purified P. pyralis luciferase, luminescence, biochemical; AID 1347043, 2019; note: % is set by controls: 0 for no effect and ±100 for the full control effect; nearly all actives have a fitted effect of over 65% in size
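Luminescence read by CCD imager after adding enzyme (10nM final) to wells holding compound, titrated in qHTS. Substrates 10uM each D-luciferin and ATP; buffer 50mM Tris acetate pH 7.5, 10mM Mg acetate, Tween-20, BSA.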
hNpr1 antagonist – Natriuretic polypeptide receptor (hNpr1) antagonism - Primary qHTS; HEK293 hNpr1 GloSensor cGMP, ANP-stimulated luminescence; Potency, µM (highest dose often 46.3 µM), inactives show at the highest dose activity change, negative = inhibition, actives largely listed as inhibitors; hit rate 1.6% among 76,000; calls by dose curve; note: % is set by controls: 0 for no effect and ±100 for the full control effect; nearly all actives have a fitted effect of over 60% in size
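HEK293 cells stably expressing human Npr1 and cGMP GloSensor pGS-40F, loaded 2 h with 2% GloSensor reagent, given compound 30 min at room temperature. Luminescence read before and 20 min after 0.1 nM hNppA.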
FLuc SDR no ATP – Firefly luciferase (FLuc-C-HiBiT) SDR gain of signal screen - without ATP; hit rate 7.8% among 1,300; shares compounds with FLuc inh-1; Purified FLuc-C-HiBiT, Nano-Glo HiBiT luminescence, no ATP; Potency, µM (titrated, usually from 32.7 µM), for inactives: top-dose activation (signal gain), hits mostly activators; note: nearly all actives have a fitted effect of over 55% in size
FLuc SDR ATP – Firefly luciferase (FLuc-C-HiBiT) SDR gain of signal screen - plus ATP. shares compounds with FLuc inh-1. purified FLuc-C-HiBiT + ATP, HiBiT complementation luminescence. Potency, µM (titrated, usually from 32.7 µM), inactives show at the top dose activation (gain of signal), usual class: activators. hit rate 8.7% among 1,300. AID 1963319, 2024;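 note: signal reports ligand binding via conformational change of the enzyme rather than luciferase catalysis; % of control where 0% means no effect; nearly all actives have a fitted effect of over 55% in size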
FLuc inh-2 – Firefly luciferase (FLuc-C-HiBiT) enzymatic inhibition screen - Functional assay; shares compounds with FLuc inh-1; purified FLuc-C-HiBiT enzyme, luciferin luminescence; Potency, µM (highest dose often 32.7 µM), without a hit: at the top dose activity change, negative = inhibition, hits mostly inhibitors; hit rate 42% among 1,300; AID 1963320, 2024; note: % is set by controls: 0 for no effect and ±100 for the full control effect; nearly all actives have a fitted effect of over 70% in size
Numbers without * were called inactive; i = inactive; ? = inconclusive; . = no result shown; [ ] = remark or other dose. Unless noted, calls come from the whole dose curve; as a rule, active = well fitted curve in the direction sought with a large enough effect; inconclusive = small, poorly fitted or top-dose-only effect, or another doubt; inactive = no such curve, though single readings can be large; an effect the other way counts as inactive or inconclusive. Potency is the fitted concentration of half-maximal effect.

SMILES	GPT2 inhibitor	3T3 cytotox	HEK293 tox	FLuc inh-1	hNpr1 antagonist	FLuc SDR no ATP	FLuc SDR ATP	FLuc inh-2
CCNc1ncc(C(=O)N2CCCC(Nc3ccc(OC)cc3)C2)cn1 (stereo not given)	i	-18.9%	-18.4%	i	-1.9%	.	.	.
CCn1cc(-c2cc3c(cn2)CN(Cc2ccncc2)CCN3)cn1	1.6%[88.5 µM]	-37.5%[138 µM]	?	?	-1.4%[70.6 µM]	.	.	.
O=C1c2cnc(-c3ccc(Cl)cc3)nc2OCCN1CC1CC1	.	.	.	.	.	24.3%[49.3 µM]	?	4.04µM*
COCC1CCN(c2ccc(-c3nc(-c4ccccc4C)no3)cn2)C1 (stereo not given)	-21.6%	-25.0%	?	14.1µM*	?	14.5%	16.4%	?
CCc1ccccc1NC(=O)c1cc2c(=O)[nH]c(C)cn2n1	3.3%	i	-2.5%	12.6µM*	-5.3%	16.7%	13.0%	?
COc1ccc(N2CCN(C(=O)Cn3cccc3-c3nc(-c4ccc5c(c4)OCO5)no3)CC2)cc1	-7.2%	0.0%	0.7%	i	-1.0%	15.3%	11.7%	-3.2%
Cn1c(C(=O)Nc2ccc3c(c2)OCO3)cc2c1CCN(Cc1cccc(F)c1)C2	?	?	?	10µM*	-1.4%	12.5%	11.5%	-18.6%
CN(C)C1CCN(c2ccc(-c3nc(CCCc4ccccc4)no3)cn2)CC1	-7.1%	35.5µM*	28.2µM*	5.62µM*	-15.1%	10.7%	12.9%	-17.2%
CCc1ccc(Nc2nc(-c3ccccc3F)no2)cc1	-14.0%	?	?	2.51µM*	12.6µM*	19.7%	19.3%	6.24µM*
C[C@@H]1CN(c2nc(-c3ccccc3)no2)CC[C@@]1(O)C1CCC1	1.5%	?	?	0.355µM*	5.62µM*	?	?	1.76µM*
COc1cccc2cc(C(=O)Nc3ccc(CC(=O)O)cc3)c(=O)oc12	.	.	.	.	.	2.48µM*	1.76µM*	3.13µM*
CCn1ccc(C(=O)N2CCC3(CC2)c2[nH]c4ccc(OC)cc4c2CCN3C)n1	i	-1.1%	-18.2%	i	7.6%	.	.	.
COC(=O)CNC(=O)C1CCCN(Cc2cccc(-c3cccs3)c2)C1 (stereo not given)	i	?	-10.8%	.	.	.	.	.
Cc1cccc(-c2noc([C@@H]3C[C@@H](O)CN3Cc3cccc(C#N)c3)n2)c1	4.1%[88.5 µM]	?	?	?	-14.6%[70.6 µM]	.	.	.
O=C(NC1CCCCC1)C1(CCO)CCN(c2ncccn2)C1 (stereo not given)	i	-10.8%	1.1%	i	0.3%	.	.	.
Cc1cn2nc(C(=O)Nc3ccc(C(=O)N4CCCC4)cc3)cc2c(=O)[nH]1	i	?	?	7.94µM*	4.7%	?	?	9.89µM*
CCCN(C)c1nccnc1OC1CCN(C(=O)C2CCC2)C1 (stereo not given)	3.3%	?	?	?	-7.7%	.	.	.
CCN(CC)c1cc(CCC(=O)O)ccn1	i	1.3%	-7.4%	6.31µM*	-26.7%	13.3%	1.57µM*	1.4µM*
COc1cccc([S+](=O)([O-])N2CCC(N3CCNC3=O)CC2)c1	i	i	0.1%	.	.	.	.	.
O=C(Nc1nc2c(F)cccc2s1)c1ccc2c(c1)OCCO2	.	.	.	.	.	9.89µM*	?	0.495µM*
Cc1nn(-c2ccccc2)c2c1C(C)N(C1CCCN(C(=O)C3CC3)C1)C2=O (stereo not given)	.	-10.9%	-1.7%	.	.	.	.	.
Cc1cnc(C(=O)N2CC(Cn3c(C)cnc3-c3ccncc3)C2)cn1	4.0%	-0.6%	i	.	.	.	.	.
COc1ccccc1N1CCN(C2CCCN(Cc3nc(C(N)=O)no3)C2)CC1 (stereo not given)	-19.0%	-22.6%	-12.9%	i	4.9%	.	.	.
COc1ccc(C(=O)N2CCC3(CC2)CC(=O)c2ccccc2O3)cc1	-18.6%	-26.7%	?	i	-3.4%	.	.	.
COc1cccc(-c2noc(Nc3ccc4c(c3)OCCO4)n2)c1	?	-60.0%	?	0.316µM*	5.01µM*	?	?	1.57µM*
SMILES	GPT2 inhibitor	3T3 cytotox	HEK293 tox	FLuc inh-1	hNpr1 antagonist	FLuc SDR no ATP	FLuc SDR ATP	FLuc inh-2
O=C(Nc1ccccc1)C1CCN(C(=O)c2ncn3c2COC(c2ccc(F)cc2)C3)CC1 (stereo not given)	1.2%	-1.9%	4.4%	?	-7.3%	.	.	.
COc1ccc(-c2noc(CC3CCN(C(=O)C4CC4)CC3)n2)cc1	-4.3%	?	?	i	?	.	.	.
CCN1CCN(c2nccc(Cl)n2)C(=O)C1	-4.7%[88.5 µM]	-10.4%[138 µM]	-1.3%[172 µM]	i	9.5%[70.6 µM]	.	.	.
Cn1cc(-c2cccc(COc3ccc4c(cnn4CC[S+](C)(=O)[O-])c3)c2)cn1	3.5%[88.5 µM]	?	?	5.62µM*	?	24.9%[49.3 µM]	?	?
CCCc1ccc(-c2nc(C3CCOC3)no2)cc1 (stereo not given)	-0.4%	-21.2%	?	1.12µM*	?	14.9%	?	7µM*
COCCNc1ncc(-c2ccc(NC(C)=O)cc2)c2c1OCC2	i	?	?	i	4.8%[70.6 µM]	.	.	.
CCOCC1(C)COc2ccc(C(=O)Nc3ccccc3)cc2N1 (stereo not given)	-13.8%[88.5 µM]	?	?	10µM*	-3.8%[70.6 µM]	21.9%[49.3 µM]	13.1%[49.3 µM]	?
